Measured values reported in PubChem BioAssay (NCATS).
Records with an inconclusive call do not appear. Values without a mark were called inactive. The source made the active and inactive calls. Calls follow the shape of the dose curve; as a rule, active = well fitted inhibition curve with a large enough effect; inconclusive = small, poorly fitted or top-dose-only effect; inactive = flat fitted curve, though single readings scatter.

system: Zika virus NS2B-NS3 protease; assay: Primary screen GU AMC qHTS for Zika virus inhibitors (AID 1347154); settings: Zika NS2B-NS3 unlinked protease, AMC fluorogenic substrate; series mostly up to 54.1 µM; activity change, negative = inhibition: at the top concentration; also: nearly all actives have a fitted effect of over 70% in size;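 as to activity change, negative = inhibition: 0% = no-inhibitor control and -100% = no-enzyme control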
Method in brief: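 Fluorogenic AMC-substrate cleavage by noncovalent NS2B-NS3 protease complex (25 nM, pH 8.0 Tris buffer with Tween 20) followed for 15 minutes at room temperature (~20% conversion). Percent inhibition from ex340/em450 signal change, fitted by 4-parameter Hill equation.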
Potency is read from the fitted curve at half-maximal effect.

| Compound | activity change, negative = inhibition [%] | Potency |
| --- | --- | --- |
| CC(C)NCC(O)c1ccc2ccccc2c1 (centres undefined) | 2.96 | – |
| NC(=S)N/N=C/c1cccnc1 | -3.47 | – |
| CCOC(=O)[C@@](C)(N)Cc1ccc(O)c(O)c1 | -3.42 | – |
| COC(=O)C(c1ccccc1Cl)N1CCc2sccc2C1 (centres undefined) | – | inactive |
| CC(C)Cc1ccc(CC(=O)O)cc1 | -9.15 | – |
| COc1ccc(C(Cl)=C(c2ccc(OC)cc2)c2ccc(OC)cc2)cc1 | -10.8 | – |
| Cc1cccc(C)c1NC(=O)c1ccccc1C(=O)O | -4.8 | – |
| COc1cc(NS(=O)(=O)c2ccc(N)cc2)ncn1 | -2.92 | – |
| Cc1ccc(O)c([C@H](CCN(C(C)C)C(C)C)c2ccccc2)c1 | 4.1 | – |
| C/C=C/C=N/NC(=O)c1ccncc1 | 1.06 | – |
| CC(=O)OC[C@H]1O[C@@H](n2ncc(=O)[nH]c2=O)[C@H](OC(C)=O)[C@@H]1OC(C)=O | 5.5 | – |
| CCCCC(CC)COC(=O)c1ccc(N(C)C)cc1 (centres undefined) | -14.6 | – |
| C[N+]1(CC2COC(c3ccccc3)(C3CCCCC3)O2)CCCCC1 (centres undefined) | -4.1 | – |
| COc1ccc(/C=N/NC(=O)c2ccncc2)cc1OC | 1.1 | – |
| CCCCCCCCCCCCCC[N+](C)(C)Cc1ccccc1 | -21.2 | – |
| CC(=O)Nc1ccc(OC(=O)c2ccccc2OC(C)=O)cc1 | 5.47 | – |
| Cc1ncc(CO)c(C=O)c1O | – | 14.4 µM (active) |
| N/C(=N\N=C\c1ccc(Cl)cc1)N/N=C/c1ccc(Cl)cc1 | -3.45 | – |
| CC(CNC1CCCCC1)OC(=O)c1ccccc1 (centres undefined) | 2.47 | – |
